Test results from PubChem BioAssay (NCATS).
Where “and” joins values, the source holds several entries; their conditions need not be identical. Equal entries are not always repeated. Inconclusive results are not listed. Calls of active or inactive are those of the source. Calls come from the whole dose curve; as a rule, active = well fitted inhibition curve with a large enough effect; inconclusive = small, poorly fitted or top-dose-only effect; inactive = flat fitted curve, though single readings scatter.

What was measured:
Assay in all cases: Cytotoxic Profiling of Annotated Libraries Using Quantitative High-Throughput Screening (AID 1296008); note: nearly all actives have a fitted effect of over 60% in size
Details in all cases: Five cell lines viability, CellTiter-Glo ATP luminescence, 48-72 h; max response: stronger effect = lower value
[1] = test system: CRL-7250
Procedure, shortened: (§1)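 Cells exposed to compounds for 48 or 72 hr at 37 degrees Celsius. Viability read as ATP-coupled luminescence with CellTiter-Glo after 10 min at room temperature.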

[2] = test system: HEK293
Procedure, shortened: as §1

[3] = test system: HaCat
Procedure, shortened: as §1

[4] = test system: KB-3-1
Procedure, shortened: as §1

[5] = test system: NIH3T3
Procedure, shortened: as §1

Measured: max response
% is set by controls: 0 for no effect and ±100 for the full control effect.

O=C(O)CNC(=O)CNC(=O)CNC(=O)CSC(=O)c1ccccc1
inactive: [1] -5.45% | [2] -4.78% | [3] -1.1% | [4] 4.32% | [5] 1.99%

CCN(CC)CCOc1ccc(/C(=C(\Cl)c2ccccc2)c2ccccc2)cc1
inactive: [1] -10.3% and -19.3%

C=CC[N+]1([C@H]2C[C@H]3[C@@H]4CC[C@H]5C[C@H](OC(C)=O)[C@@H](N6CCCCC6)C[C@]5(C)[C@H]4CC[C@]3(C)[C@H]2OC(=O)CC)CCCCC1
inactive: [1] -0.558% | [2] 0.459% | [3] 4.73% | [4] | [5] -0.979%

C[N+](C)(CCOc1ccccc1)Cc1cccs1
inactive: [1] -3.68% | [2] -16.4% | [3] 2.51% | [4] -7.87% | [5] -2.33%

Brc1ccc([C@H]2CN3CCSC3=N2)cc1
inactive: [1] -3.15% | [2] 3.24% | [3] -7.1% | [4] 5.27% | [5]

CC(C)C(C)(C)C(C)(C)C(C)(C)S
inactive: [1] -4.15% | [2] -4.55% | [3] 4.37% | [4] -15.8% | [5] -4.3%

O=C(NN1CCCC1)NS(=O)(=O)c1ccc(Cl)cc1
inactive: [1] -14.3% | [2] 2.09% | [3] -45.6% | [4] 5.98% | [5] 4.71%

Nc1nnnn1-c1ccccc1
inactive: [1] -0.0528% | [2] -1.05% | [3] -26.2% | [4] 7.05% | [5] -4.79%
